According to PubChem BioAssay (NCATS):
“And” between values parts separate entries of the source, which are not always exact repeats. Equal entries are not always repeated. Records with an inconclusive call do not appear. Entries that show only a call come without a potency. The source made the active and inactive calls. Unless noted, the call rests on the fitted dose curve; in most records, active means well fitted curve in the direction sought with a large enough effect; inconclusive means small, poorly fitted or top-dose-only effect, or another doubt; inactive means no such curve, though single readings can be large; an effect the other way counts as inactive or inconclusive.

Tests used:
[1] = Cell Viability - SH-SY5Y (AID 544); details: SH-SY5Y neuroblastoma cell viability; viability change, negative = cytotoxic: at 92.2 µM (top of the series);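 further: cells exposed to compound for 40 hours; nearly all actives have a fitted effect of over 55% in size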
Method in brief: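 SH-SY5Y human neuroblastoma cells (1500/well) incubated 5 h, then compound-treated 40 h at 37 °C in complete medium. Viability read as intracellular ATP by CellTiter-Glo luminescence after 20 min; AC50 from Hill-equation fits of qHTS concentration-response.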

[2] = Cellular Toxicity (caspase-3) N2a (AID 665); details: N2a cells, luminescence, normalized: DMSO 0%, 10 µM staurosporine 100%; at 92.2 µM (top of the series);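 further: compound exposure lasted 16 h at 37 °C before readout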
Method in brief: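 Mouse N2a neuroblastoma cells, 1500 per well, treated 16 h at 37 °C in complete medium; caspase-3/7 activity by Caspase-Glo luminescence after 1 h. Normalized to DMSO and 10 uM staurosporine; AC50 from Hill fits.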

[3] = Cell Viability - LYMP2-005 (AID 967)
Method in brief: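 Acute cytotoxicity is scored as a concentration-dependent drop in intracellular ATP in human lymphoblastoid LYMP2-005 cells after 24 h compound treatment. ATP is quantified by luciferase luminescence, and AC50 is derived by Hill-equation modelling.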

[4] = Cell Viability - LYMP2-015 (AID 971); further: nearly all actives have a fitted effect of over 55% in size
Method in brief: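 LYMP2-015 human lymphoblastoid cells (2500/well) in complete medium, compound-treated 24 h at 37 C; viability read as cellular ATP by CellTiter-Glo luminescence after 30 min at room temperature. AC50 from Hill-equation fits of qHTS concentration-response data.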

[5] = Cell Viability - LYMP2-019 (AID 973); further: nearly all actives have a fitted effect of over 55% in size
Method in brief: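 Human lymphoblastoid LYMP2-019 cells (2500/well) preincubated 5 h at 37 C, then treated 24 h at 37 C in complete medium. Viability by CellTiter-Glo ATP luminescence after 30 min at room temperature; AC50 from Hill fits.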

[6] = target: Peroxisome proliferator-activated receptor delta (Homo sapiens) (UniProt Q03181); experiment: qHTS assay for small molecule agonists of peroxisome proliferator-activated receptor delta signaling (AID 588534; calls by dose curve)
Method in brief: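 Cells carrying a PPAR-delta beta-lactamase reporter were treated with compounds for 18 h at 37 °C in agonist mode. CCF4 fluorescence was read after 2 h; EC50 and efficacy from Hill fits.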

[7] = qHTS assay for small molecule antagonists of peroxisome proliferator-activated receptor delta signaling (AID 588535; active means well fitted inhibition curve with a large enough effect in the signal ratio, with a control signal flat, not every such curve was filed as active; the % refers to the signal ratio;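 on max response: cells co-treated with a PPAR-delta agonist as stimulator during compound exposure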); details: HEK293T PPARd-UAS-bla, beta-lactamase FRET ratio, 18 h; 460 nm channel
Method in brief: (§1)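 Reporter: UAS-bla under PPAR-delta response element, HEK293T host. Medium: 2% charcoal/dextran FBS. Dosing: titration, 18 hrs, 37 C. Detection: CCF4, 2 hrs RT, 405 ex/460 and 530 em.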

[8] = target: Peroxisome proliferator-activated receptor delta (Homo sapiens) (UniProt Q03181); experiment: as above
Method in brief: as §1

[9] = target: Peroxisome proliferator-activated receptor gamma (Homo sapiens) (UniProt P37231); experiment: qHTS assay for small molecule antagonists of peroxisome proliferator-activated receptor gamma signaling (AID 588537; active means well fitted inhibition curve with a large enough effect in the signal ratio, with a control signal flat, not every such curve was filed as active; the % refers to the signal ratio;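 further: reporter cells co-stimulated with 50 nM rosiglitazone agonist during compound treatment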)
Method in brief: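 We seeded GeneBLAzer HEK293 reporter cells at 3000 per well, allowed 6-6.5 h attachment at 37 C, then co-treated with test compound titrations and 50 nM rosiglitazone overnight (16 h). Inhibition was quantified from 460/530 nm emission ratios.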

[10] = target: Thyroid hormone receptor beta (Homo sapiens) (UniProt P10828); experiment: qHTS assay for small molecule agonists of thyroid hormone receptor beta signaling (AID 588545; calls by dose curve)
Method in brief: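 In this cell-based screen, titrated compounds act on HEK 293 cells held in medium with 2% charcoal/dextran FBS, NEAA and pyruvate for 18 hrs at 37 C. Responses are expressed relative to T3 (10 nM) as 100% and basal DMSO as 0%.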

[11] = target: Voltage-gated inwardly rectifying potassium channel KCNH2 (Homo sapiens) (UniProt Q12809); experiment: qHTS Assay for Small Molecule Inhibitors of the Human hERG Channel Activity (AID 588834);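 further: top concentration of the series differs between compounds; lower thallium flux fluorescence means stronger hERG block; nearly all actives have a fitted effect of over 50% in size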
Method in brief: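 hERG-BacMam U2OS, 2000 cells/well; 0.7X FluxOR loading 1 hr RT dark; cpd ~10 min 37 °C; stim buffer; FDSS fluorescence 2 min @ 1 s; AC50 Hill fit.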

[12] = MultiTox-Fluor Cytotoxicity Assay - LYMP1-002 - Live Cells (AID 955);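 further: cells exposed to compound for 16 hours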
Method in brief: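 Human lymphoblastoid LYMP1-002 cells, 2500/well, treated 16 h at 37 C in complete medium. Live-cell protease activity via GF-AFC fluorescence (Ex/Em 405/510) after 60 min reagent incubation; AC50 from Hill fits.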

[13] = Cell Viability - LYMP2-011 (AID 969); further: nearly all actives have a fitted effect of over 60% in size
Method in brief: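 2500 cells/well in complete medium, compound-treated 24 h at 37 C. Viability read as intracellular ATP by CellTiter-Glo luminescence after 30 min at room temperature. AC50 from Hill fits of qHTS concentration-response data.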

[14] = Cell Viability - LYMP2-013 (AID 970); further: nearly all actives have a fitted effect of over 55% in size
Method in brief: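 Human lymphoblastoid LYMP2-013 cells, 2500/well, treated 24 h at 37 C in complete medium; viability as intracellular ATP by CellTiter-Glo luminescence after 30 min. AC50 from Hill fits of qHTS concentration-response.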

[15] = qHTS assay for environmental chemicals that activate the Aryl hydrocarbon Receptor (AhR) signaling pathway (AID 651777); details: 1A2-DRE human hepatoma cells, luciferase, 24 h; activation: stronger effect = higher value; further: nearly all actives have a fitted effect of over 15% in size
Method in brief: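 Human hepatoma 1A2-DRE cells, stably carrying a dioxin response element and CYP1A2 promoter driving luciferase, were exposed to compounds for 24 hr at 37 C and 5% CO2. Luciferase signal was then read after 30 min One-Glo at room temperature.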

[16] = Cell Viability - MRC5 (AID 434; calls by dose curve;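 further: potency means the concentration at half of the fitted maximal effect; cells exposed to compound for 40 hours at 37 °C; potency reflects cytotoxicity seen as loss of intracellular ATP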); details: MRC5 lung fibroblast viability, qHTS
Method in brief: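 MRC5 normal human lung fibroblasts (1500/well) were treated with compounds for 40 hr at 37 °C in complete medium, and viable cells were measured as intracellular ATP by CellTiter-Glo luminescence. AC50 came from Hill fits, normalized to DMSO and 100 uM tamoxifen.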

[17] = Cell Viability - LYMP2-006 (AID 978); further: nearly all actives have a fitted effect of over 60% in size
Method in brief: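 Cells are seeded at 2500 per well and rested 5 hr at 37 C. Compounds are added across a concentration series for 24 hr at 37 C, after which ATP is quantified by luciferase luminescence.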

[18] = Cellular Toxicity (caspase-3) Hek293 (AID 664);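 further: cells exposed to compound for 16 h at 37 °C before readout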
Method in brief: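 HEK293 cells in complete medium treated 16 h at 37 °C, then Caspase-Glo 3/7 luminescence read after 20 min at room temperature. Normalized to DMSO and 100 uM tamoxifen; AC50 from Hill fit of concentration-response.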

[19] = Cell Viability - LYMP2-023 (AID 975)
Method in brief: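 LYMP2-023 human lymphoblastoid cells, 2500/well, preincubated 5 hr at 37 C, then compound-treated 24 hr at 37 C in complete medium. CellTiter-Glo luminescence (ATP) after 30 min at room temperature; AC50 from Hill-equation fits; tetraoctylammonium bromide positive control.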

[20] = Cell Viability - LYMP1-002 - Assay at 40 hr (AID 994); further: nearly all actives have a fitted effect of over 60% in size
Method in brief: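 LYMP1-002 human lymphoblastoid cells (2500/well, complete medium) were treated with compounds for 40 hr at 37 C. Intracellular ATP was measured by CellTiter-Glo luminescence, and AC50 values came from Hill-equation fits of concentration-response data; tetraoctylammonium bromide was the positive control.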

Voltage-gated inwardly rectifying potassium channel KCNH2 (Homo sapiens), sequence (Q12809 whole entry, looked up): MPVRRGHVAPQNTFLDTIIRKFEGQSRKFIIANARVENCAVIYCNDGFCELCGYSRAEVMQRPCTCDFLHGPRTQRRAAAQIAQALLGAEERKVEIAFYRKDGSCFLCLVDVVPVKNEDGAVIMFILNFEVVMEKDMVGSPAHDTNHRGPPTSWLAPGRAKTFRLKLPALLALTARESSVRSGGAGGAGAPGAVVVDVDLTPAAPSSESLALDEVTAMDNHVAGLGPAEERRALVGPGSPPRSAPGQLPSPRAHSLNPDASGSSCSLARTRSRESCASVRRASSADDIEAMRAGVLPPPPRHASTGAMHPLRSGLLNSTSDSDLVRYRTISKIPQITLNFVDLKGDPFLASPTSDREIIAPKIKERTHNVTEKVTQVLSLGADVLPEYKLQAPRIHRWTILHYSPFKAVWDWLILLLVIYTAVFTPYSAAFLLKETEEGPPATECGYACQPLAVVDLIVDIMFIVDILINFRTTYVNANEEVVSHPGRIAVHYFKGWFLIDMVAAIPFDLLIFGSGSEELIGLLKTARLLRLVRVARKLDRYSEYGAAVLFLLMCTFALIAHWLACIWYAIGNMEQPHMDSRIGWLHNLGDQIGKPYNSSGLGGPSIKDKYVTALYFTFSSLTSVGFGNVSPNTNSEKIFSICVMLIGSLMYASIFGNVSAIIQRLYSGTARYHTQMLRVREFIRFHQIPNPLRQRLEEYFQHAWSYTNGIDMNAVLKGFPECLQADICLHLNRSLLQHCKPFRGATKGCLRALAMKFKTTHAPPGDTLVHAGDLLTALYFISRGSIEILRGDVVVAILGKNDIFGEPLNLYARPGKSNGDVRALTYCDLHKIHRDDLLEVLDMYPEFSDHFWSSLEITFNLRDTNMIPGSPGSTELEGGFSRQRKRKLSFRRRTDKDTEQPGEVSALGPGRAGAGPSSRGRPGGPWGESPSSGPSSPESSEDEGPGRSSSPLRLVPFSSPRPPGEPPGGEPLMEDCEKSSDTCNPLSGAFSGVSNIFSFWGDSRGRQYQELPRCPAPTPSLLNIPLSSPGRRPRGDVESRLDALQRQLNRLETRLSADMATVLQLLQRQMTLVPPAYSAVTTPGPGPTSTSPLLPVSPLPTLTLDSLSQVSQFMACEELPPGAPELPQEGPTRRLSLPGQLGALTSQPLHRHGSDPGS
Peroxisome proliferator-activated receptor delta (Homo sapiens), sequence (Q03181 whole entry, looked up): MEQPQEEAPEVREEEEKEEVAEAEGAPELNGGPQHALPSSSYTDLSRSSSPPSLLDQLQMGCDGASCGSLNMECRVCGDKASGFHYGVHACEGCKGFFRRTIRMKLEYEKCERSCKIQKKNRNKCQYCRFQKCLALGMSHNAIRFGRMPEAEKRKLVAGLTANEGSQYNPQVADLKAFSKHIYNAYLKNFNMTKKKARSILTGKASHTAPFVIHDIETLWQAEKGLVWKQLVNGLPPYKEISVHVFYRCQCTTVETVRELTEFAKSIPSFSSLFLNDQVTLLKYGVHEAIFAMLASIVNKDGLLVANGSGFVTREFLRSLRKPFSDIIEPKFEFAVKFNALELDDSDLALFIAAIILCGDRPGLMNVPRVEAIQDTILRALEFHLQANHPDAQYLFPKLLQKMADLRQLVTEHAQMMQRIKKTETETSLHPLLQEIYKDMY
Thyroid hormone receptor beta (Homo sapiens), sequence (P10828 whole entry, looked up): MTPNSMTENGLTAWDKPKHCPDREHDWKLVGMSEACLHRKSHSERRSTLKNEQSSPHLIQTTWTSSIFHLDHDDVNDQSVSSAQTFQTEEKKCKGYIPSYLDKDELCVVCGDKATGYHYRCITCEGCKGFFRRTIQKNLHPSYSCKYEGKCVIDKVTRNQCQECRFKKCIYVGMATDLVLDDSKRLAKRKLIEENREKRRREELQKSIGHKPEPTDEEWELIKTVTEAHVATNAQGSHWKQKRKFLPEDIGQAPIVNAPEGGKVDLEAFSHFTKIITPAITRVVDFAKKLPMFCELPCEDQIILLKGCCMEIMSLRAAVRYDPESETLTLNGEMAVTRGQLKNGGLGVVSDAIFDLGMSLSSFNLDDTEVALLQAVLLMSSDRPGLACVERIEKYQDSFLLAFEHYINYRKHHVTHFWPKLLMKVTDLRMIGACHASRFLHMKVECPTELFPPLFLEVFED
Peroxisome proliferator-activated receptor gamma (Homo sapiens), sequence (P37231 whole entry, looked up): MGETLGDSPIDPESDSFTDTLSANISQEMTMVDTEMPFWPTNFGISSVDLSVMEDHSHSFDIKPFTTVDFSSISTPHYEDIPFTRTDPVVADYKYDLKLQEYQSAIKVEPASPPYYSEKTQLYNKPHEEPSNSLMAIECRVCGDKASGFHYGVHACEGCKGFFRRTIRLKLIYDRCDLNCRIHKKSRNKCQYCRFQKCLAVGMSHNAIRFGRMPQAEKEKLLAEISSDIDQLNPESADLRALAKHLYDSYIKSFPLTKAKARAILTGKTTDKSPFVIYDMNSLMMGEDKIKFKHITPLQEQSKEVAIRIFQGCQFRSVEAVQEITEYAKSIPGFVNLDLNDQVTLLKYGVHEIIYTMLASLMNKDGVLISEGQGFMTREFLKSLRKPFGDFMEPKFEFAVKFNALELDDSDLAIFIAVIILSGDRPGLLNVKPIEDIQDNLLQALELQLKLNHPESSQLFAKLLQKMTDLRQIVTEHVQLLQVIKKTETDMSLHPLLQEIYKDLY

| Compound | Potency [1] | caspase-3 activation [2] | Potency [3] | Potency [4] | Potency [5] | outcome [6] | max response [7] | Potency [8] | Potency [9] | outcome [10] | Potency [11] | outcome [12] | Potency [13] | Potency [14] | activation [15] | Potency [16] | Potency [17] | outcome [18] | Potency [19] | Potency [20] |
| --- | --- | --- | --- | --- | --- | --- | --- | --- | --- | --- | --- | --- | --- | --- | --- | --- | --- | --- | --- | --- |
| C1CCC2CCCCC2C1 (stereo not drawn) | inactive | -0.192% (inactive) | inactive | inactive | inactive | inactive | -10.8% | inactive | inactive | inactive | inactive |  |  |  |  |  |  |  |  |  |
| NC(=S)Nc1ccccc1 | inactive |  |  | inactive | inactive |  | -9.7% and -15% | inactive | inactive | inactive |  | inactive | inactive | inactive | 0.646% (inactive) and -0.436% (inactive) and 0.133% (inactive) |  |  |  |  |  |
| C[C@]12CC[C@H]3[C@@H](CCC4=CC(=O)CC[C@@]43C)[C@@H]1CC[C@@H]2O | inactive |  |  |  |  | inactive |  |  | inactive | inactive |  |  | inactive | inactive | -1.35% (inactive) | > 92 µM (inactive) | inactive |  |  |  |
| Nc1ccc(Br)cc1 |  |  |  | inactive | inactive |  |  |  |  |  | inactive | inactive | inactive | inactive | 0.717% (inactive) | > 92 µM (inactive) | inactive | inactive | inactive | inactive |
| CC(C)(c1ccccc1)c1ccc(O)cc1 |  | 1.43% (inactive) | inactive | inactive | inactive | inactive | 13% | inactive |  | inactive |  | inactive |  |  | 0.0169% (inactive) and 0.603% (inactive) | > 92 µM (inactive) | inactive |  | inactive | inactive |
| BrCCBr | inactive | -3.9% (inactive) | inactive | inactive | inactive |  | -6.18% and 14.8% | inactive | inactive | inactive | inactive |  |  |  |  |  |  |  |  | inactive |
| Clc1ccc2ccccc2c1 |  |  |  | inactive | inactive | inactive | -27.9% | inactive | inactive |  |  | inactive | inactive |  |  |  |  | inactive |  | inactive |
| c1nc[nH]n1 |  |  | inactive | inactive | inactive |  | -9.48% | inactive |  |  | inactive |  | inactive | inactive | -0.221% (inactive) |  | inactive |  | inactive | inactive |
| CCOc1ccc(N)cc1 | inactive |  |  | inactive |  | inactive |  |  |  | inactive | inactive |  |  |  |  | > 92 µM (inactive) |  |  |  | inactive |
| Nc1ccccc1Cl |  |  |  |  |  | inactive | 6.02% | inactive |  |  | inactive | inactive | inactive |  |  |  |  | inactive | inactive |  |
| CCSC(=O)Cl |  |  | inactive |  |  |  |  |  | inactive |  | inactive | inactive |  | inactive | 0.624% (inactive) |  |  | inactive | inactive | inactive |
| O=NN(CCO)CCO | inactive | -1.3% (inactive) |  | inactive | inactive |  |  |  |  |  |  | inactive | inactive | inactive | -0.118% (inactive) | > 92 µM (inactive) | inactive | inactive | inactive | inactive |
| Cc1ccccc1N |  | -5.28% (inactive) and -1.86% (inactive) |  | inactive | inactive | inactive | 7.62% | inactive |  | inactive |  | inactive | inactive |  | 4.33% (inactive) and 3.03% (inactive) | > 92 µM (inactive) |  | inactive | inactive |  |
| CC(=O)[O-].CC(=O)[O-].O.O.O.[Pb+2] | inactive | 0.731% (inactive) and -2.95% (inactive) |  |  |  |  |  |  |  | inactive | inactive | inactive |  | inactive |  | > 92 µM (inactive) | inactive | inactive | inactive |  |
| CC(C)(C)OO | inactive | -2.06% (inactive) and -1.93% (inactive) | inactive | inactive |  | inactive | 26.2% and -4.41% | inactive | inactive | inactive | inactive | inactive |  | inactive | -0.688% (inactive) and -2.1% (inactive) | > 92 µM (inactive) | inactive |  | inactive |  |
| [O-][Br+2]([O-])O |  | -9.36% (inactive) and -10.4% (inactive) |  |  | inactive |  |  |  | inactive | inactive | inactive |  |  | inactive | 0.946% (inactive) and -0.602% (inactive) | > 92 µM (inactive) | inactive | inactive | inactive | inactive |
